# In paper PMC7862700, “An all-to-all approach to the identification of sequence-specific readers for epigenetic DNA modifications on cytosine”:
# Legend:
# Assay in all cases: DAPPL (digital affinity profiling via proximity ligation, sequencing); 10 mM Tris-HCl pH 7.5, 50 mM NaCl, 1 mM DTT, 4% glycerol, room temperature, 30 min; GST-TFs on glutathione beads, 16-mer random dsDNA library, 0.1% formaldehyde crosslink after washing; high values mean tight binding
# FEV = molecular target: T1, FEV (Homo sapiens, UniProt Q99581 1-238); conditions: protein: recombinant; tags: N-terminal GST; dsDNA, one strand shown
# T1 sequence: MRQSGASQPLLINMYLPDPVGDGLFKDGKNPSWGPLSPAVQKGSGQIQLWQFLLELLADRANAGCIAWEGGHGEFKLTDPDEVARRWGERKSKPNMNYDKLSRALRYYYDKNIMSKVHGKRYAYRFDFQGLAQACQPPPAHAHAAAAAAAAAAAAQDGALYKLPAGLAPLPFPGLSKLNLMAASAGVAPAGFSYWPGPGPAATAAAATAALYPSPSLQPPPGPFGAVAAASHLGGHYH
# How it was run: (§1)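 The binding signal reported is, for every hexamer, its read frequency for a factor over its read frequency for the tag-only sample. Reads came from pools of yeast-expressed, GST-fused human transcription factors on glutathione beads, barcoded with DNA and mixed with that sample, which were incubated with 200 nmole of a random double-stranded 16-mer DNA library in Tris/NaCl/DTT/glycerol buffer at room temperature for 30 min. After washing, the pools were crosslinked with 0.1% formaldehyde, proximity-ligated with BsaI/T4 ligase for 1 h at 37 °C, PCR-amplified and sequenced on an Illumina NextSeq500.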
# ETV5 = ETV5 (Homo sapiens, UniProt P41161 1-510); conditions: protein: recombinant; tags: N-terminal GST; dsDNA, one strand shown
# Sequence of ETV5 (P41161 whole entry): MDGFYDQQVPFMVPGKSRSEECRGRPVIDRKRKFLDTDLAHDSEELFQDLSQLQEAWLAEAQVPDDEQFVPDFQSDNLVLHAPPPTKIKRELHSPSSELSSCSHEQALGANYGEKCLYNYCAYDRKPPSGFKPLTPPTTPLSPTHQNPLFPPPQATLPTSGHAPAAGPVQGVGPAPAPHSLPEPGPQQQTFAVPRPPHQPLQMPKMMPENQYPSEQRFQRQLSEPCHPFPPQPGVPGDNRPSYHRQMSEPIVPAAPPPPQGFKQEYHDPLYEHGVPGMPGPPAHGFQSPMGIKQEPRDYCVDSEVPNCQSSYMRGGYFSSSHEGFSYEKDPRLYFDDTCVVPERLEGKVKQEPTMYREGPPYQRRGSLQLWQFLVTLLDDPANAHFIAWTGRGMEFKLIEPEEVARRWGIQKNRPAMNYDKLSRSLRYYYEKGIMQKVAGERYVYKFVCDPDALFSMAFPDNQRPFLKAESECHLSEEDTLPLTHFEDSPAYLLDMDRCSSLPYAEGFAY
# How it was run: as §1
# HSF1 = HSF1 (Homo sapiens, UniProt Q00613 1-529); conditions: protein: recombinant; tags: N-terminal GST; chain copies: 3; dsDNA, one strand shown
# Sequence of HSF1 (Q00613 whole entry): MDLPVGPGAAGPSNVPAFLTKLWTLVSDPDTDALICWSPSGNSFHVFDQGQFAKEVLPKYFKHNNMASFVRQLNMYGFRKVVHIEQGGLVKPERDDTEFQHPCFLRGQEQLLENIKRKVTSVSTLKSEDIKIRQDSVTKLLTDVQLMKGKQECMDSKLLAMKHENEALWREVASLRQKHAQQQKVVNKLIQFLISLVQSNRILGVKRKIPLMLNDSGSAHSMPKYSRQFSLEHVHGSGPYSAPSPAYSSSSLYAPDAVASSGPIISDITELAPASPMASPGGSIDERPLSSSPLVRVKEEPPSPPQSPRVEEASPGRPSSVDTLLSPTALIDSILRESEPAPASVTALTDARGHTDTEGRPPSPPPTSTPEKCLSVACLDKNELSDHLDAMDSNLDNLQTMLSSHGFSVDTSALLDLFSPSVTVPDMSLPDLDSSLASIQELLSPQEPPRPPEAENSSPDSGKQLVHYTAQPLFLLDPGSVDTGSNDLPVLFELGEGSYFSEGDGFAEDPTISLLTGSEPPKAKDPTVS
# How it was run: as §1
# SPIC = molecular target: T2, SPIC (Homo sapiens, UniProt Q8N5J4 1-248); conditions: protein: recombinant; tags: N-terminal GST; dsDNA, one strand shown
# T2 sequence: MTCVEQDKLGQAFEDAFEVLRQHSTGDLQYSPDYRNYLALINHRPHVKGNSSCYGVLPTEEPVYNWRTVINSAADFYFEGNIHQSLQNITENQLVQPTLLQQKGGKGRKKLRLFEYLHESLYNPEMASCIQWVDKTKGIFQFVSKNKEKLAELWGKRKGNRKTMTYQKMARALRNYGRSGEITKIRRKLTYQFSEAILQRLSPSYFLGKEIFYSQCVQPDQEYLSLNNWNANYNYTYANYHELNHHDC
# How it was run: as §1
# ELF4 = ELF4 (Homo sapiens, UniProt Q99607 1-663); conditions: protein: recombinant; tags: N-terminal GST; dsDNA, one strand shown
# Sequence of ELF4 (Q99607 whole entry): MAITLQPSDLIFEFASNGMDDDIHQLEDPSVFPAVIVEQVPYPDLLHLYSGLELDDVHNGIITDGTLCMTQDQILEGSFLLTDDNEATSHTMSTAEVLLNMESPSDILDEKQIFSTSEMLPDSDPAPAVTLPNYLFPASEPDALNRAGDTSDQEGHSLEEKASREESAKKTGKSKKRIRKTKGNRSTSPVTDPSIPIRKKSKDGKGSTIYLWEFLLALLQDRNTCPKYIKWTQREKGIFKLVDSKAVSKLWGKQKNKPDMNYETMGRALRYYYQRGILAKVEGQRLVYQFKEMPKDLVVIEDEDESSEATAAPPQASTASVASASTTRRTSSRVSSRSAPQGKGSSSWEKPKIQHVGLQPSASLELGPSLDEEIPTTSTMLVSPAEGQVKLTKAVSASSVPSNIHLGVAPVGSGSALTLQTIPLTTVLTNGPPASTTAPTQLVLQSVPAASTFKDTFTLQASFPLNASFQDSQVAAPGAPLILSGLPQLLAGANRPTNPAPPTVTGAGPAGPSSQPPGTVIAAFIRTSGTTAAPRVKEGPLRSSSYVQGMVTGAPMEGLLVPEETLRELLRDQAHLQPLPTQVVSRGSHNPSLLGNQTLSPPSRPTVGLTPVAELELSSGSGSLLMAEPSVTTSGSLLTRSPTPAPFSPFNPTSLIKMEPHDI
# How it was run: as §1
# ELK4 = molecular target: T3, ELK4 (Homo sapiens, UniProt P28324-2 1-405); conditions: protein: recombinant; tags: N-terminal GST; dsDNA, one strand shown
# T3 sequence: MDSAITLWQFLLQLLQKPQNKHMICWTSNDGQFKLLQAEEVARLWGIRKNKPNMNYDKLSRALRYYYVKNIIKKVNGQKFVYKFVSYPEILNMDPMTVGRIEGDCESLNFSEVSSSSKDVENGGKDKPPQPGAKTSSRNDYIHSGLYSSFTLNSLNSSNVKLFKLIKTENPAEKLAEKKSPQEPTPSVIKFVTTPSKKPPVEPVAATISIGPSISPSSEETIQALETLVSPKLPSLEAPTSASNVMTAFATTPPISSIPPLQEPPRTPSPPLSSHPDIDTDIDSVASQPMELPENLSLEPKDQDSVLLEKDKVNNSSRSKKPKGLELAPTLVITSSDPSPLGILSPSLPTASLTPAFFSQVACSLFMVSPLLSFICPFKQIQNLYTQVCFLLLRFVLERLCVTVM
# How it was run: as §1
# ETV2 = molecular target: T4, ETV2 (Homo sapiens, UniProt O00321 1-342); conditions: protein: recombinant; tags: N-terminal GST; dsDNA, one strand shown
# T4 sequence: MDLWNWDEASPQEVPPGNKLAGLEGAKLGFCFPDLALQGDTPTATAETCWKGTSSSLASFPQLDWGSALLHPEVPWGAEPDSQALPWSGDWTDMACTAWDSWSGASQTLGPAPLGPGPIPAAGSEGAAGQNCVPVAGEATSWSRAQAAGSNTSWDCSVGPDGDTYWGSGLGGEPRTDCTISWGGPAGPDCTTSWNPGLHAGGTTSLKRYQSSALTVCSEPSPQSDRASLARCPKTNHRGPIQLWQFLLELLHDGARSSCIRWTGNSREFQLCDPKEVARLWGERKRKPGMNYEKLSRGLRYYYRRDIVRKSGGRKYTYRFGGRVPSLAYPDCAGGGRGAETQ
# How it was run: as §1
# ELF3 = molecular target: T5, ELF3 (Homo sapiens, UniProt P78545 1-371); conditions: protein: recombinant; tags: N-terminal GST; dsDNA, one strand shown
# T5 sequence: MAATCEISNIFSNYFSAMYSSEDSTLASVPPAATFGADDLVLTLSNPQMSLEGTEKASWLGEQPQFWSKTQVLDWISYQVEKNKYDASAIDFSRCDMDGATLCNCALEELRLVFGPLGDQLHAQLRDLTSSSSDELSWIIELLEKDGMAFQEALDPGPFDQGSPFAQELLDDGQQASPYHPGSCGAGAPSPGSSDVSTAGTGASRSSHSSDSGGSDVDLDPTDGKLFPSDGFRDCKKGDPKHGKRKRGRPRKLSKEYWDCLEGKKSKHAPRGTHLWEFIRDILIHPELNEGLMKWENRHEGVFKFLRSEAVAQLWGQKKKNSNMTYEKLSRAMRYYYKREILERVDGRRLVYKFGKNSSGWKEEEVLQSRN
# How it was run: as §1
# CRX = CRX (Homo sapiens, UniProt O43186 1-299); conditions: protein: recombinant; tags: N-terminal GST; dsDNA, one strand shown
# Sequence of CRX (O43186 whole entry): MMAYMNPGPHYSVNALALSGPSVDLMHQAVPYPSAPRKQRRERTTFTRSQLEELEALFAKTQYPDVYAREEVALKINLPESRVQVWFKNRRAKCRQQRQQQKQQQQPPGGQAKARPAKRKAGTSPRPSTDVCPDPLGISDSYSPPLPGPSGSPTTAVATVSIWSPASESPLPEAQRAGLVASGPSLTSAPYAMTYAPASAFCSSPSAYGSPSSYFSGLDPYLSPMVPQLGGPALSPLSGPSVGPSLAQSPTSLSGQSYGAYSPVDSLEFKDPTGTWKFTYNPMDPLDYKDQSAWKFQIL
# How it was run: as §1
# ETV1 = ETV1 (Homo sapiens, UniProt P50549 1-477); conditions: protein: recombinant; tags: N-terminal GST; dsDNA, one strand shown
# Sequence of ETV1 (P50549 whole entry): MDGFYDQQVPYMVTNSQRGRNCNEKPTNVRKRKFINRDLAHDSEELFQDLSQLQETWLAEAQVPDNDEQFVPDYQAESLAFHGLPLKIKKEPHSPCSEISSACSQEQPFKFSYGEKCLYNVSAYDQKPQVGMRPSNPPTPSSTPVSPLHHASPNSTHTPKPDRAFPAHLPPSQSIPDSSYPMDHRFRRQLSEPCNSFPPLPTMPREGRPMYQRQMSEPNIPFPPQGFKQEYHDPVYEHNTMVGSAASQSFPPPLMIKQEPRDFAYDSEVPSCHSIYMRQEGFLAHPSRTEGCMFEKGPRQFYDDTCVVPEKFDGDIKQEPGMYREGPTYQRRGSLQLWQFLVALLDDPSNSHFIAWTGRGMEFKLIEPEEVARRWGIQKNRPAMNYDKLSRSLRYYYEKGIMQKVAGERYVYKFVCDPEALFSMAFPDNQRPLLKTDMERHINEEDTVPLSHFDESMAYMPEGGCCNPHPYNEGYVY
# How it was run: as §1
# ERF = molecular target: T6, ERF (Homo sapiens, UniProt P50548 1-548); conditions: protein: recombinant; tags: N-terminal GST; dsDNA, one strand shown
# T6 sequence: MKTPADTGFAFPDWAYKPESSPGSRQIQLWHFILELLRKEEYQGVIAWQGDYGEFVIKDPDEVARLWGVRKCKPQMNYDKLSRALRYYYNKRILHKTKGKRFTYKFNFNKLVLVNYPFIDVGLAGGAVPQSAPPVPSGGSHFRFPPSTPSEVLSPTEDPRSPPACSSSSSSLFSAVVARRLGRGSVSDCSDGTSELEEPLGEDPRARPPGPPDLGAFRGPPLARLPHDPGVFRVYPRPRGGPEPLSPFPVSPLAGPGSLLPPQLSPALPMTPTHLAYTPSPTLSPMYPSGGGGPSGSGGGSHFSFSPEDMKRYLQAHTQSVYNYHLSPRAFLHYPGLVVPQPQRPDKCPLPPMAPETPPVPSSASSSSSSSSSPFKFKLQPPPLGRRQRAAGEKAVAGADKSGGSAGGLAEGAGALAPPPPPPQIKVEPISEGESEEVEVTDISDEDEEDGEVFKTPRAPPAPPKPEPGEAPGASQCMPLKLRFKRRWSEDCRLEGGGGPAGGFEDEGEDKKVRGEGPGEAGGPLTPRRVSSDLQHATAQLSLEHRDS
# How it was run: as §1
# ETV3L = molecular target: T7, ETV3L (Homo sapiens, UniProt Q6ZN32 1-361); conditions: protein: recombinant; tags: N-terminal GST; dsDNA, one strand shown
# T7 sequence: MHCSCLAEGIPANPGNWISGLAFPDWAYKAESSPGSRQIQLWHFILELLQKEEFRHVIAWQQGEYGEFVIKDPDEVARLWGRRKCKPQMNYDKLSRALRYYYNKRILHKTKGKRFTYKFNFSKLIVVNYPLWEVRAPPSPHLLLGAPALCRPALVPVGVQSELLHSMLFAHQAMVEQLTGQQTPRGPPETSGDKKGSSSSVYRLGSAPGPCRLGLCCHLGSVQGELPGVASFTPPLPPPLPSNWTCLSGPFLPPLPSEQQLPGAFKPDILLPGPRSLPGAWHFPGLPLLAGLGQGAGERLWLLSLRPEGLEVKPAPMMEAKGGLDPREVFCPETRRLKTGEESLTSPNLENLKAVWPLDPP
# How it was run: as §1
# ETS2 = molecular target: T8, ETS2 (Homo sapiens, UniProt P15036 1-469); conditions: protein: recombinant; tags: N-terminal GST; dsDNA, one strand shown
# T8 sequence: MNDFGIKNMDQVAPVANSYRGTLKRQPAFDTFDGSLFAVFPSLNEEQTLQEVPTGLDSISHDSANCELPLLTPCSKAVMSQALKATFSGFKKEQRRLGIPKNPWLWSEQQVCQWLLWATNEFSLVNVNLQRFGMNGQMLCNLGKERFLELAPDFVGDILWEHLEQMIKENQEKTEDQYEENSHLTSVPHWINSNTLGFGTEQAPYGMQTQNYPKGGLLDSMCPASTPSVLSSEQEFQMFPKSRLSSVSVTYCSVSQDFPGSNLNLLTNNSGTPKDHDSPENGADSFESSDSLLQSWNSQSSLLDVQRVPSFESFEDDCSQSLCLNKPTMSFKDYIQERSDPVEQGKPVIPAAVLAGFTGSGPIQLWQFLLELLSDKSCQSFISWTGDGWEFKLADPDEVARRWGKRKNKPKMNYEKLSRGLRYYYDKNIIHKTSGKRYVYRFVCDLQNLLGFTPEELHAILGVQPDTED
# How it was run: as §1
# SPDEF = molecular target: T9, SPDEF (Homo sapiens, UniProt O95238 1-335); conditions: protein: recombinant; tags: N-terminal GST; dsDNA, one strand shown
# T9 sequence: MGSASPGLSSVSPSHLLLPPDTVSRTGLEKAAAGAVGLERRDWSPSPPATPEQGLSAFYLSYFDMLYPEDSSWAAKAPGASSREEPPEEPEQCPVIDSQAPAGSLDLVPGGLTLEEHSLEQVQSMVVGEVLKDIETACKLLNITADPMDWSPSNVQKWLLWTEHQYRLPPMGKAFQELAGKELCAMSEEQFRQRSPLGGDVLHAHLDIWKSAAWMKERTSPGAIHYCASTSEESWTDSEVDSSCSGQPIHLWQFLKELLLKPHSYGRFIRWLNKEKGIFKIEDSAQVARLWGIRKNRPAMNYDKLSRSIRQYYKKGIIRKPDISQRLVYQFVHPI
# How it was run: as §1
# ETV7 = molecular target: T10, ETV7 (Homo sapiens, UniProt Q9Y603 1-341); conditions: protein: recombinant; tags: N-terminal GST; dsDNA, one strand shown
# T10 sequence: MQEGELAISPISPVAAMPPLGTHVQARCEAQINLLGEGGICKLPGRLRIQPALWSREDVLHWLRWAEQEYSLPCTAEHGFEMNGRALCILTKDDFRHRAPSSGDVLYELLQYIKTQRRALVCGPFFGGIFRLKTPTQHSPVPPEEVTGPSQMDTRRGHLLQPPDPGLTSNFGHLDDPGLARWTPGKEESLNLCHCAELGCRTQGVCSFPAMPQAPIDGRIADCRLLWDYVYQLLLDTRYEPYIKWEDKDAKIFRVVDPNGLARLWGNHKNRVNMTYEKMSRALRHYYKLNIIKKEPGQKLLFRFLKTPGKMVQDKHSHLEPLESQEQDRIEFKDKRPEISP
# How it was run: as §1
# ELF5 = molecular target: T11, ELF5 (Homo sapiens, UniProt Q9UKW6-2 1-255); conditions: protein: recombinant; tags: N-terminal GST; dsDNA, one strand shown
# T11 sequence: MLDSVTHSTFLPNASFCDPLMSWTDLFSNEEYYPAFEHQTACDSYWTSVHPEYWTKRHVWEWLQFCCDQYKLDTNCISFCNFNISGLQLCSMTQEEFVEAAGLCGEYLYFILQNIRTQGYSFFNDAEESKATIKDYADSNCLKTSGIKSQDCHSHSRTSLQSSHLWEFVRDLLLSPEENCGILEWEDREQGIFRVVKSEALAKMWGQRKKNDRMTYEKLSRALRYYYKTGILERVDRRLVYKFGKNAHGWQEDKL
# How it was run: as §1
# ETV3 = molecular target: T12, ETV3 (Homo sapiens, UniProt P41162-2 1-143); conditions: protein: recombinant; tags: N-terminal GST; dsDNA, one strand shown
# T12 sequence: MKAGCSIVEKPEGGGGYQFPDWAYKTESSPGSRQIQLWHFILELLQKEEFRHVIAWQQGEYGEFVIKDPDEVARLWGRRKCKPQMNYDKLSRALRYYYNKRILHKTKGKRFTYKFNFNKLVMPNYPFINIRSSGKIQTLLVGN
# How it was run: as §1
# ETV6 = ETV6 (Homo sapiens, UniProt P41212 1-452); conditions: protein: recombinant; tags: N-terminal GST; dsDNA, one strand shown
# Sequence of ETV6 (P41212 whole entry): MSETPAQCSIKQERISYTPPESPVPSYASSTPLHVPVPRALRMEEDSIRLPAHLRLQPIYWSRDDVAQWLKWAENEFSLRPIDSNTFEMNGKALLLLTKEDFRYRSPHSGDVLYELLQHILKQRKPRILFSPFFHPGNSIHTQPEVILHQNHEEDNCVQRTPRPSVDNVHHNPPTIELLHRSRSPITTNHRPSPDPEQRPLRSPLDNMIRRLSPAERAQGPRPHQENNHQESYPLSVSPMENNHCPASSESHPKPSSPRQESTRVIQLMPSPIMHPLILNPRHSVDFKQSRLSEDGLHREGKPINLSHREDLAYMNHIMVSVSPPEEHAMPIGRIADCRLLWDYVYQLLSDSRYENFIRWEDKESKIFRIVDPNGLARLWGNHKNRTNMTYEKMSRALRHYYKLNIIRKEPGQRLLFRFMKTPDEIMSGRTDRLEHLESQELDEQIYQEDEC
# How it was run: as §1
sequence,measurement,setting,value
CCAAAA,binding signal,FEV,"1.2 fold enrichment (6-mer frequency, TF over GST control)"
same,binding signal,ETV5,"1.19 fold enrichment (6-mer frequency, TF over GST control)"
same,binding signal,HSF1,"1.17 fold enrichment (6-mer frequency, TF over GST control)"
same,binding signal,SPIC,"1.05 fold enrichment (6-mer frequency, TF over GST control)"
same,binding signal,ELF4,"1.19 fold enrichment (6-mer frequency, TF over GST control)"
same,binding signal,ELK4,"1.05 fold enrichment (6-mer frequency, TF over GST control)"
same,binding signal,ETV2,"1.28 fold enrichment (6-mer frequency, TF over GST control)"
same,binding signal,ELF3,"1.03 fold enrichment (6-mer frequency, TF over GST control)"
same,binding signal,CRX,"1.06 fold enrichment (6-mer frequency, TF over GST control)"
same,binding signal,ETV1,"1.18 fold enrichment (6-mer frequency, TF over GST control)"
same,binding signal,ERF,"1.16 fold enrichment (6-mer frequency, TF over GST control)"
same,binding signal,ETV3L,"1.1 fold enrichment (6-mer frequency, TF over GST control)"
same,binding signal,ETS2,"1.11 fold enrichment (6-mer frequency, TF over GST control)"
same,binding signal,SPDEF,"1.11 fold enrichment (6-mer frequency, TF over GST control)"
same,binding signal,ETV7,"1.11 fold enrichment (6-mer frequency, TF over GST control)"
same,binding signal,ELF5,"1.11 fold enrichment (6-mer frequency, TF over GST control)"
same,binding signal,ETV3,"1.15 fold enrichment (6-mer frequency, TF over GST control)"
same,binding signal,ETV6,"1.2 fold enrichment (6-mer frequency, TF over GST control)"
